“And” between values parts separate entries of the source, which are not always exact repeats. Identical values can stand only once. The source made the active and inactive calls. Rule for the calls: active = hit-call score of the fitted dose curve at least 0.9, where 1 is the maximum; inactive = score below 0.9.

Read-out in the first assay: Intercellular Adhesion Molecule 1 (ICAM1), ICAM1 (gene 3383)
As to the kind of experiment: LTEA_HepaRG_ICAM1: Life Technologies and Expression Analysis (LTEA) Assay for Intercellular Adhesion Molecule 1 (ICAM1) using HepaRG (AID 2283507). The settings on record: mRNA level, 48 h; actives raise or lower the signal. The procedure, abridged:
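Gain or loss of transcript in HepaRG hepatic cells is quantified by qRT-PCR after 48 h chemical exposure (up to 100 uM, half-log steps), with DMSO as baseline.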
For `CSC(=O)c1cccc2nnsc12`, the call was inactive.
With `c1ccc(Nc2ccccc2)cc1`, the molecule was classed as inactive.
The same measure, in the same setting: then `CCOC(=O)NCCOc1ccc(Oc2ccccc2)cc1`, with “inactive”; and `CC(C)(c1ccc(O)cc1)c1ccc(O)cc1`, with “inactive”.
In general, AC50 refers to the midpoint of the concentration-response curve, whichever way the signal moves. For the molecule `Oc1ccc(C(c2ccc(O)cc2)C(Cl)(Cl)Cl)cc1`, the AC50 is 79.3 µM (active).
As for `CCOC(=O)c1ccc(O)cc1`, the call was inactive.
In the case of `CCCCCOC(=O)COc1cc(N2C(=O)C3=C(CCCC3)C2=O)c(F)cc1Cl`, the call was inactive.
With `C[C@]12CC[C@@H]3c4ccc(O)cc4C[C@@H](CCCCCCCCCS(=O)CCCC(F)(F)C(F)(F)F)[C@H]3[C@@H]1CC[C@@H]2O` (stereo partly drawn), the half-maximal activity concentration (AC50) was 0.0415 µM (active).
Regarding `CCCCCCC(C)OC(=O)COc1nc(F)c(Cl)c(N)c1Cl` (stereo not drawn), the molecule was classed as inactive.
Regarding `N[C@@H](Cc1cc(I)c(Oc2ccc(O)c(I)c2)c(I)c1)C(=O)O`, the AC50 was 40 µM (active).
In the case of `CCNc1nc(N)nc(Cl)n1`, the outcome was inactive.
With `COCCO`, the outcome was inactive.
As for `CCN(Cc1c(F)cccc1Cl)c1c([N+](=O)[O-])cc(C(F)(F)F)cc1[N+](=O)[O-]`, the outcome was inactive.
As to `CN(C)C(=O)Nc1ccc(Cl)c(Cl)c1`, the molecule was classed as inactive.
Still for that read-out and setting: in the case of `CCCCOCCOCCOCc1cc2c(cc1CCC)OCO2` it was “inactive”; in that of `CCOC(=O)C(C)Oc1ccc(Oc2cnc3cc(Cl)ccc3n2)cc1` (stereo not drawn), “inactive”; in that of `CCSC(=O)N(CC(C)C)CC(C)C`, “inactive”.
In the case of `COC(=O)CSc1cc(N=c2sc(=O)n3n2CCCC3)c(F)cc1Cl`, the molecule was called inactive.
As for `c1ccc2[nH]c(-c3cscn3)nc2c1`, the outcome was inactive.
Take `CCCCC(CC)COC(=O)c1ccccc1C(=O)O` (stereo not drawn): the outcome was inactive.
For the molecule `CCOC(=O)C(C)Oc1ccc(Oc2nc3ccc(Cl)cc3o2)cc1` (stereo not drawn), the outcome was inactive.
Consider `O=C(c1ccccc1)C1CCCCC1`, for which the result was inactive.
Still for that read-out and setting: in the case of `COc1c(Cl)ccc(Cl)c1C(=O)O` it was “inactive”.
On to `CC(=O)[C@H]1CC[C@H]2[C@@H]3CCC4=CC(=O)CC[C@]4(C)[C@H]3CC[C@]12C`, for which the AC50 is 33.3 µM (active).
With `CC1(C)C(C=C(Cl)Cl)C1C(=O)OCc1cccc(Oc2ccccc2)c1` (stereo not drawn), the outcome was inactive.
With `S=C(S)NCCNC(=S)S.[Mn+2].[S-]C([S-])=NCCN=C([S-])[S-].[Zn+2]`, the AC50 was 1.8 µM (active) and 2.09 µM (active) and 2.17 µM (active).

Read-out in another assay: Insulin-like growth factor-binding protein 1 (IGFBP1), IGFBP1 (gene 3484)
The assay can be described thus: LTEA_HepaRG_IGFBP1: Life Technologies and Expression Analysis (LTEA) Assay for Insulin-like growth factor-binding protein 1 (IGFBP1) using HepaRG (AID 2283508). The settings on record: mRNA level, 48 h; actives raise or lower the signal. The procedure, abridged:
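mRNA induction or loss was quantified by qRT-PCR after 48 h chemical exposure of human HepaRG cells, with 0.5% DMSO as vehicle and baseline. Concentration-response over eight points up to 100 uM.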
Take `CSC(=O)c1cccc2nnsc12`: the result was inactive.
Same read-out and setting: then `c1ccc(Nc2ccccc2)cc1`, with “inactive”.
Turning to `CCOC(=O)NCCOc1ccc(Oc2ccccc2)cc1`, the concentration at half-maximal activity (AC50) is 73.1 µM (active).
Regarding `CC(C)(c1ccc(O)cc1)c1ccc(O)cc1`, the outcome was inactive.
As to `Oc1ccc(C(c2ccc(O)cc2)C(Cl)(Cl)Cl)cc1`, the AC50 is 88.5 µM (active).
On to `CCOC(=O)c1ccc(O)cc1`, for which the result was inactive.
`CCCCCOC(=O)COc1cc(N2C(=O)C3=C(CCCC3)C2=O)c(F)cc1Cl`: the outcome was inactive.
Consider `C[C@]12CC[C@@H]3c4ccc(O)cc4C[C@@H](CCCCCCCCCS(=O)CCCC(F)(F)C(F)(F)F)[C@H]3[C@@H]1CC[C@@H]2O` (stereo partly drawn), for which the AC50 is 22.3 µM (active).
Take `CCCCCCC(C)OC(=O)COc1nc(F)c(Cl)c(N)c1Cl` (stereo not drawn): the call was inactive.
As for `N[C@@H](Cc1cc(I)c(Oc2ccc(O)c(I)c2)c(I)c1)C(=O)O`, the result was inactive.
Still for that read-out and setting: then `CCNc1nc(N)nc(Cl)n1`, with “inactive”.
Turning to `COCCO`, the molecule was called inactive.
On to `CCN(Cc1c(F)cccc1Cl)c1c([N+](=O)[O-])cc(C(F)(F)F)cc1[N+](=O)[O-]`, for which the half-maximal activity concentration (AC50) was 28.8 µM (active).
In the case of `CN(C)C(=O)Nc1ccc(Cl)c(Cl)c1`, the half-maximal activity concentration (AC50) was 34.6 µM (active).
As for `CCCCOCCOCCOCc1cc2c(cc1CCC)OCO2`, the result was inactive.
In the case of `CCOC(=O)C(C)Oc1ccc(Oc2cnc3cc(Cl)ccc3n2)cc1` (stereo not drawn), the molecule was called inactive.
With `CCSC(=O)N(CC(C)C)CC(C)C`, the outcome was inactive.
Turning to `COC(=O)CSc1cc(N=c2sc(=O)n3n2CCCC3)c(F)cc1Cl`, the molecule was classed as inactive.
On to `c1ccc2[nH]c(-c3cscn3)nc2c1`, for which the AC50 is 29 µM (active).
`CCCCC(CC)COC(=O)c1ccccc1C(=O)O` (stereo not drawn): the call was inactive.
For `CCOC(=O)C(C)Oc1ccc(Oc2nc3ccc(Cl)cc3o2)cc1` (stereo not drawn), the molecule was called inactive.
On the same count and under the same terms, then `O=C(c1ccccc1)C1CCCCC1`, with “inactive”; and `COc1c(Cl)ccc(Cl)c1C(=O)O`, with “inactive”.
Regarding `CC(=O)[C@H]1CC[C@H]2[C@@H]3CCC4=CC(=O)CC[C@]4(C)[C@H]3CC[C@]12C`, the AC50 is 27.4 µM (active).
Turning to `CC1(C)C(C=C(Cl)Cl)C1C(=O)OCc1cccc(Oc2ccccc2)c1` (stereo not drawn), the molecule was classed as inactive.
In the case of `S=C(S)NCCNC(=S)S.[Mn+2].[S-]C([S-])=NCCN=C([S-])[S-].[Zn+2]`, the AC50 is 56.2 nM (active) and 104 nM (active) and 174 nM (active).

Read-out in the next assay: Interleukin 6 (IL6), IL6 (gene 3569)
The assay can be described thus: LTEA_HepaRG_IL6: Life Technologies and Expression Analysis (LTEA) Assay for Interleukin 6 (IL6) using HepaRG (AID 2283509). The settings on record: mRNA level, 48 h; actives raise or lower the signal. The procedure, abridged:
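Differentiated human HepaRG cells, plated 48 h then switched to serum-free induction medium, were exposed in duplicate for 48 h to eight half-log concentrations up to 100 uM in 0.5% DMSO. IL6 mRNA measured by qRT-PCR, normalized to ACTB/GAPDH/POLR2A.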
Take `CSC(=O)c1cccc2nnsc12`: the molecule was called inactive.
As to `c1ccc(Nc2ccccc2)cc1`, the molecule was called inactive.
For `CCOC(=O)NCCOc1ccc(Oc2ccccc2)cc1`, the AC50 was 77.9 µM (active).
As to `CC(C)(c1ccc(O)cc1)c1ccc(O)cc1`, the molecule was classed as inactive.
Take `Oc1ccc(C(c2ccc(O)cc2)C(Cl)(Cl)Cl)cc1`: the AC50 is 77.1 µM (active).
Consider `CCOC(=O)c1ccc(O)cc1`, for which the molecule was called inactive.
As to `CCCCCOC(=O)COc1cc(N2C(=O)C3=C(CCCC3)C2=O)c(F)cc1Cl`, the result was inactive.
On to `C[C@]12CC[C@@H]3c4ccc(O)cc4C[C@@H](CCCCCCCCCS(=O)CCCC(F)(F)C(F)(F)F)[C@H]3[C@@H]1CC[C@@H]2O` (stereo partly drawn), for which the concentration at half-maximal activity (AC50) was 13.9 µM (active).
In the case of `CCCCCCC(C)OC(=O)COc1nc(F)c(Cl)c(N)c1Cl` (stereo not drawn), the molecule was classed as inactive.
Consider `N[C@@H](Cc1cc(I)c(Oc2ccc(O)c(I)c2)c(I)c1)C(=O)O`, for which the call was inactive.
As for `CCNc1nc(N)nc(Cl)n1`, the outcome was inactive.
Still for that read-out and setting: then `COCCO`, with “inactive”; and `CCN(Cc1c(F)cccc1Cl)c1c([N+](=O)[O-])cc(C(F)(F)F)cc1[N+](=O)[O-]`, with “inactive”; and `CN(C)C(=O)Nc1ccc(Cl)c(Cl)c1`, with “inactive”.
On to `CCCCOCCOCCOCc1cc2c(cc1CCC)OCO2`, for which the result was inactive.
Consider `CCOC(=O)C(C)Oc1ccc(Oc2cnc3cc(Cl)ccc3n2)cc1` (stereo not drawn), for which the molecule was called inactive.
With `CCSC(=O)N(CC(C)C)CC(C)C`, the molecule was called inactive.
Turning to `COC(=O)CSc1cc(N=c2sc(=O)n3n2CCCC3)c(F)cc1Cl`, the outcome was inactive.
Turning to `c1ccc2[nH]c(-c3cscn3)nc2c1`, the molecule was called inactive.
The same measure, in the same setting: then `CCCCC(CC)COC(=O)c1ccccc1C(=O)O` (stereo not drawn), with “inactive”; and `CCOC(=O)C(C)Oc1ccc(Oc2nc3ccc(Cl)cc3o2)cc1` (stereo not drawn), with “inactive”; and `O=C(c1ccccc1)C1CCCCC1`, with “inactive”.
Take `COc1c(Cl)ccc(Cl)c1C(=O)O`: the molecule was called inactive.
For the molecule `CC(=O)[C@H]1CC[C@H]2[C@@H]3CCC4=CC(=O)CC[C@]4(C)[C@H]3CC[C@]12C`, the AC50 is 83.5 µM (active).
As to `CC1(C)C(C=C(Cl)Cl)C1C(=O)OCc1cccc(Oc2ccccc2)c1` (stereo not drawn), the result was inactive.
Consider `S=C(S)NCCNC(=S)S.[Mn+2].[S-]C([S-])=NCCN=C([S-])[S-].[Zn+2]`, for which the AC50 was 1.73 µM (active) and 1.92 µM (active) and 2.15 µM (active).

The values are drawn from PubChem BioAssay (EPA / NIEHS).
